Source: PubChem BioAssay AID1347423 (Functional Genomics Laboratory (NCATS/FGL), 2020)
The campaign covered roughly 52,000 sequences. About 210 (0.4%) were called active. This excerpt belongs to a sample that is enriched for actives. A number with no mark means an inactive call.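 Rule for the calls: active = gene whose silencing raises cell survival under the drug, median off-target-corrected z-score across its silencing RNAs 2 or more; inactive = the rest.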

experiment: Resistance to Poly (ADP-Ribose) Polymerase inhibitor: Gene Identification via Genome-wide siRNA Screen; conditions: mouse BRCA2 R2336H ES cells, olaparib, CellTiter-Glo viability; active compounds read high
Procedure, shortened: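 Genome-wide siRNA screen (3 siRNAs/gene, 20 nM) in mouse ES cells carrying hypomorphic BRCA2 R2336H; olaparib 500 nM added 48 h post-transfection, CellTiter-Glo viability 72 h later. Normalized to plate-median negative control; MAD z-scores, gene median, seed-adjusted.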

| Sequence | z-score |
| --- | --- |
| GCUCAGACAUGUUCUUACCTT against BC037527 | 0.547 |
| GGCAAACAAAUGGUUUGUUTT against D430030K24Rik | 2.76 (active) |
| GGCAAGAGAAUUCAGAUCUTT against Slc5a1 | 2.6 |
| GGAGUUGAAGUUUGUGACATT against Acpp | 2.3 (active) |
| GCUUACCUUGACCAACCUCTT against Chrng | 1.84 (active) |
| CCUAGUUGAAAAUUGGGAATT against 0610025O11Rik | -0.794 |
| GGUCCUUCCUCAGAUCCCUTT against 5730457F11Rik | 1.66 (active) |
| CGAGAUCACGAGAUCGGUUTT against Prdm4 | 2.21 |
| GGUAUCAAGUGCAGAAUGUTT against Slc37a1 | 1.99 (active) |
| CUGUAAGGCGGAUAAGACCTT against 2610017I09Rik | -0.52 |
| GGAAAAUUGAGAUUUCUGCTT against 1110003E01Rik | 1.52 |
| GGCACUCAGUAACUGCAUGTT against Gababrbp | -0.611 |
| CCAGUUGGAAAUAUGACGATT against 2510002A14Rik | 0.99 |
| GGAGUAAUCAUGCUGGAGCTT against 9930104L06Rik | 0.406 |
| GGAAUUUUAUCAUUGGGACTT against 5031404N07 | -0.078 |
| GCCAGUGAGGCUACUUUCATT against Myo18a | -0.423 |
| GGCCGAGUACAAACGUGGATT against AU019532 | 0.561 |
| GGGUAGACAGAAAGCCUUUTT against Olfr111 | -0.573 |
| GGACUUUGAAGAGGACAAUTT against Dhx38 | -2.18 |
| GGAACGAUCGAAACAAGAATT against Rarg | 3.59 (active) |
| CGGCCUAUCUCUUGGUUUATT against Usp18 | 2.69 (active) |
| GGAUUAAUUAAUACUUGGCTT against 3010033P07Rik | 0.03 |

| Sequence | z-score |
| --- | --- |
| GCCCGGUAAAGGUAUCCAUTT against Trp53bp1 | 1.78 (active) |
| GCUGACCCAGCUAUGUACUTT against 4930519N13Rik | -0.26 |
| UUCUGUGCAUCCUGUCCUATT against Kcnk15 | -0.484 (active) |
| GGCUCAUCAAAGGAAGAAATT against Araf1 | 1.44 (active) |
| GCUUGGAAGACUGUAAACUTT against 4921521K07Rik | 0.958 |
| CCUAUUUUUUCUCCACUGATT against Sntg1 | -0.718 |
| GCACGUGGGCUAUUCCUACTT against Gria1 | 2.78 (active) |
| GGAUCCCACACUUUUCUGATT against Rxra | 1.02 |
| GGUGGAGUUUGUGCAGAAGTT against 2310026J01Rik | 0.572 |
| GGCAAGAAUCAAGGAGAGATT against Nek1 | 1.44 |
| GGGUUAUACCAAGUCCAUUTT against Mapk1 | 3.33 (active) |
| GGUUAUGAGGCUUAAUAAATT against 2810423G08Rik | 1.54 |
| CGGUAUCUCAACUUUUACATT against Stra8 | 0.301 |
| GGACACUUAGCAGCAAAGGTT against Lsm7 | -1.42 |
| GGGAUUUUCUGUGUAUCUUTT against D5Ertd33e | -0.0623 |
| CGUGUAAAAGCCGGAUUGATT against 1500015L24Rik | 0.909 |
| GGAGACAGAAUGCACAUUUTT against Tff3 | -1.75 |
| GCUGAGAGAAAGGUUCACATT against Tube1 | -1.3 |
| GCCUUUGUAGGUUCAAGUGTT against 2310001H12Rik | 1.78 |
| GGUGUGGGUGGGAAAAGAATT against 2610027C15Rik | -1.77 |
| GGUGCAGCCACGAAAACAUTT against Lmln | 1.57 |
| GGUUAAUGGGAAACUCUGCTT against Pias3 | 2.89 (active) |

| Sequence | z-score |
| --- | --- |
| CCAACAAUCCGUAUCGACCTT against 4930425N13Rik | -0.139 |
| GGAGCUAAGACAGUUUGGATT against BC022133 | -1.16 |
| GGAAAAAUGGGAGUUUGAATT against 4932423M01Rik | -0.322 |
| GGCUGAACUCAAAAAGACGTT against Hand1 | 2.07 |
| GGAGAAACUUCAACUCUUATT against Resp18 | 0.73 |
| GGUGCUAGUGUAUGAAUUATT against 9830109N13Rik | 2.24 |
| GCUACUGAGUUAUAGAAAGTT against Olfr1316 | 0.323 |
| GGACCAGAAAAUUCACUUUTT against Gdap2 | -1.39 |
| GGAGUUGAUCAAGACAGAGTT against S100a5 | -0.443 |
| CCAGCAUAUCUACUGUUCUTT against V1rf2 | -0.647 |
| GGUCUCCACCUCCAUAUCCTT against Slc15a3 | 0.715 |
| GCCUCAGAAAAACAUCUAUTT against BC008103 | 2.16 |
| GCGUAUCCCAGAUAUCCGATT against BC064033 | 0.0741 |
| GGGACAGUCUUCAGUGACATT against 0610037L13Rik | -2.25 |
| GCAACAUUAGGAUUUAUAGTT against 1110032E23Rik | -0.366 |
| GGACUGAGGAAGAAUUUAATT against Grp58 | -0.954 |
| GGGAACAGCAUCUCUGUCATT against E130115E03Rik | -0.944 |
| GAAAUCAUCCUGCCCAAAGTT against Vax1 | 0.607 |
| GGAAGUCCGUUUUUAAGAATT against 4732429I09Rik | -0.792 |
| GAUAUAAGGACUCUUUGAATT against 4732486J07Rik | -0.212 |
| GGACAAACAUUGGAUUGAUTT against 0610009C03Rik | 0.453 |
| GGAGUACAGUGAUGACAAGTT against Ing5 | 0.235 |
